Shown are actives, neighbours in structure and some others; about 2.2% of the full set was active somewhere.
Cardio protect – myocardial damage modulation in H9c2 cells; H9c2 cardiomyocytes, H2O2 injury protection, ATPLite, 2 h; protection from H2O2 cell death, % at 20 µM; actives 0.63% (n = 360,000); AID 588492;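 active = compounds giving at least 50% protection of heart cells from peroxide-induced death in the single-dose screen, raw or plate-pattern-corrected value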;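 also: 0% = DMSO wells with peroxide and 100% = DMSO wells without peroxide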
MIN6 prolif-1 – induces beta-cell replication in MIN6 cells; MIN6 cells proliferation, ATPlite luminescence, 48 h; cells starved in 0.2% serum; 100% = growth in 10% serum; AID 2380; actives 0.29% (n = 330,000); proliferation, % at 10 µM;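 active = compounds whose signal lies at least 3.5 SD above the mean of all wells on their plate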;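 also: 0% = DMSO-treated cells in low-serum medium and 100% = 10% serum control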
ABCB6 inh MLPCN – inhibitors of human ABC transporter ABCB6; K562-ABCB6 porphyrin accumulation, flow cytometry, 1 h; stronger effect = lower value; fluorescence ratio to DMSO, % at 10 µM; actives 0.19% (n = 360,000);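 active = fluorescence ratio to DMSO below 75%, the collection mean minus 3 SD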;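 also: signal is porphyrin accumulated inside mitochondria; 100% equals median channel fluorescence of DMSO control wells; lower ratio means ABCB6 inhibition with less porphyrin fluorescence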
Target sequence (Q9NP58 whole entry, looked up): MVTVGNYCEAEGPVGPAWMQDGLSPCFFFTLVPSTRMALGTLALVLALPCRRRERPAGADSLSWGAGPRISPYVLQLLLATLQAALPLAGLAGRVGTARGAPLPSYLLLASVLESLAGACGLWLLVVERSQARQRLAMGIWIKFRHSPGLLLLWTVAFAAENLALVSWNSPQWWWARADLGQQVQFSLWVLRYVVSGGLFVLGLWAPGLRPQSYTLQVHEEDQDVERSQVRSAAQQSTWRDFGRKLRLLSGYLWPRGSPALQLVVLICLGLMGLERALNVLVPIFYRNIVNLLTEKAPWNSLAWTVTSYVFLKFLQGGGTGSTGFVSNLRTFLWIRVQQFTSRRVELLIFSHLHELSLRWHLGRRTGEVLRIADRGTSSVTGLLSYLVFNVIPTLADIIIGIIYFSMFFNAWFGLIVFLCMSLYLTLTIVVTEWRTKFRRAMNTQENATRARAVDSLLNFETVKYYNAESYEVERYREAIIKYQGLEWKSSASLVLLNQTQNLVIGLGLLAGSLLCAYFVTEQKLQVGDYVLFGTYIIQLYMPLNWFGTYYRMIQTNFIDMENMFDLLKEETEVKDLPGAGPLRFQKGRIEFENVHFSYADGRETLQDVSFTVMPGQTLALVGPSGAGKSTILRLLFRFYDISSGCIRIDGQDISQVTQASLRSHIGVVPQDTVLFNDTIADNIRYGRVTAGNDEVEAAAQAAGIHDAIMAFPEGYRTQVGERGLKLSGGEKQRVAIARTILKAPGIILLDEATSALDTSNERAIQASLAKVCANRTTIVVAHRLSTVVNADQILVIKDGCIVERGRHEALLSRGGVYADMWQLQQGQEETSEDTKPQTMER
iPSC survival up – hiPSC single-cell survival enhancement; ATPlite luminescence; 100% = ROCK inhibitor wells, 0% = DMSO; survival enhancement, % at 20 µM; actives 0.044% (n = 360,000); AID 602274; in the data active = survival enhancement above about 18%;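 also: cells exposed to compounds for 16 hours before the ATP read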
Myeloid diff 2 – compounds promoting myeloid differentiation. actives 1% (n = 360,000). calls only at 10 µM. ER-HoxA9 myeloid progenitors, lysozyme-GFP differentiation, flow cytometry;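 active = normalized GFP-positive differentiation at or above the plate's own cutoff, the solvent-only control mean plus 3 SD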;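 also: cells exposed to compound for four days before flow analysis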
MIN6 prolif-2 – MIN6 beta-cell replication induction, confirmed; shares compounds with MIN6 prolif-1; proliferation increase, % at 50 µM; 920 tested, under 10 active; MIN6 beta-cell proliferation, ATPlite luminescence, 48 h; cells kept in 0.2% serum; scaled between 0.2% and 10% serum;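 active = proliferation increase above 40% at any of the four tested concentrations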
Active calls of the source: *; i = inactive; u = inconclusive; x = not tested or not shown; ! = not confirmed by another sample.

SMILES | Cardio protect | MIN6 prolif-1 | ABCB6 inh MLPCN | iPSC survival up | Myeloid diff 2 | MIN6 prolif-2
COc1ccc(/C=C/C(=O)OCC(=O)NC2CCCC2)cc1OC | 3 | 11* | 101 | 0 | i | 4
COC(=O)c1ccccc1NC(=O)c1cc(-c2ccc(C)cc2)on1 | 1 | 8.3* | 95 | 1 | i | 0
COc1ccc(C2=Nn3c(nnc3-c3ccccc3C(F)(F)F)SC2)cc1OC1CCOC1 (configuration not stated) | 19 | 8.8* | 101 | 0 | i | -6
CCOc1cc(/C=N\NC(=O)c2ccc(NC(=O)C(C)(C)C)cc2)ccc1OC(=O)c1cccc(C)c1 | 66* | -5 | 84 | -2 | i | x
c1csc(Cc2nn3c(-c4ccncc4)nnc3s2)c1 | 5 | 7.3* | 108 | 2 | i | 4
CN1CCN(CC(O)COC(c2ccccc2)c2ccccc2)CC1 (configuration not stated) | 0 | 8.2* | 101 | -1 | i | -2
CC(=O)c1cccc(NC(=O)CSC(=O)c2ccccc2)c1 | 4 | 0 | 100 | -1 | i | x
COc1ccc(CNC(=O)CN(CCC(C)C)S(=O)(=O)c2ccc3c(c2)OCCO3)cc1 | -2 | 5.3* | 99 | 2 | i | -6
CCOc1ccc(/C=C(\C#N)C(=O)c2c(C)[nH]c3ccccc23)cc1OC | 9 | 0 | 92 | 0 | i | x
CCOC(=O)C1CCN(c2cc3c(cc2NC(=O)c2ccccc2Cl)n(C)c(=O)n3C)CC1 | 56* | 15* | 92 | 0 | i | -6
CC12CCCCN1CCCc1c2[nH]c2ccccc12 (configuration not stated) | 0 | 5.5* | 99 | -2 | i | -6
CC(=O)c1cccc(Nc2nc(-c3ccccc3)nc3ccccc23)c1 | 28 | -1 | 96 | 1 | i | x
CCC(=O)N1CCc2cc(OC)c(OC)cc2C1COc1ccc(F)cc1 (configuration not stated) | -2 | 9.3* | 93 | 0 | i | -1
COc1ccc(F)cc1S(=O)(=O)NCc1ccccc1 | -6 | 0.0* | 104 | 6 | i | 0
COCCCNC(=O)Cn1nc(-c2cccc(OC)c2)ccc1=O | 6 | 0 | 89 | 1 | i | x
O=C(Cc1ccccc1)NCc1ccccn1 | 4 | 6 | 93 | 0 | i | x
O=C(NCc1ccc(F)cc1)C(c1ccccc1)N(C(=O)c1csnn1)c1ccccc1 (configuration not stated) | 36 | 3 | 95 | 0 | i | x
CCC(C)NC(=O)C1CCN(S(=O)(=O)c2ccc3nc4c(c(C(=O)O)c3c2)CCCCC4)CC1 (configuration not stated) | -2 | -3 | 97 | 0 | u | x
Cc1nnc(SC(C)C(=O)Nc2ccc(S(=O)(=O)N3CCCCC3)cc2)s1 (configuration not stated) | -1 | 1 | 89 | -1 | i | x
COc1ccc(N2C(=O)c3ccccc3S2(=O)=O)cc1 | 1 | -2 | 128 | 0 | i | x
CCOC(=O)C1=C(C)NC(=O)NC1c1ccc(OC(=O)c2ccco2)c(OC)c1 (configuration not stated) | -3 | 4.7* | 98 | 1 | i | -4
COc1ccc(Cl)cc1-c1nc(-c2ccc(NC(=O)c3cccs3)cc2)no1 | 56* | 0 | 87 | 0 | i | x
Cc1cccc(NC(=O)CSc2nnnn2C2CCCC2)c1 | -4 | 0 | 96 | 1 | i | x
CC(C)[C@H](NS(=O)(=O)c1ccccc1)C(=O)OCC(=O)Nc1ccc2c(c1)OCO2 | 6 | 4.6* | 100 | -1 | i | 0
O=C(COC(=O)/C=C/c1ccc(OC(F)F)cc1)NC1CCCC1 | -8 | -4 | 92 | 0 | i | x
CCCNC(=O)c1c(N)n(-c2cccc(OC)c2)c2nc3ccccc3nc12 | 55* | -5 | 104 | 0 | i | x
O=C(CSCc1c(Cl)cccc1Cl)NCc1ccco1 | 4 | 9.2* | 100 | 3 | i | -3
CCc1nnc(N/N=C/c2cc(Br)c(O)cc2O)n1N | -5 | -1 | 104 | -1 | i | x
O=C(COC(=O)C1C2CC3OC(=O)C1C3C2)Nc1cccc(C(F)(F)F)c1 (configuration not stated) | 0 | 0 | 98 | 0 | i | x
Cc1nc(N)c(C#N)c(-c2cccnc2)c1-c1ccccc1 | -5 | 0 | 96 | 1 | i | x
